Experimental data taken from the supplement of paper PMC10849652.
About 8,800 targets were measured; listed, in parts, are those with a hit and a random draw of the rest. About 0.5% of all pairs of compound and target were hits.

Columns and labels:
Experiment in all cases: log2 fold change, soluble protein after heating vs DMSO (PISA); higher = thermal stabilisation; K562 lysate, 10 uM; active = over 0.2 and 3.5 SD of the protein, either way, in both replicates (recomputed)
erlotinib = compound: C#Cc1cccc(Nc2ncnc3cc(OCCOC)c(OCCOC)cc23)c1 [erlotinib]
In short: (§1)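 A 30 min treatment with 10 μM compound was applied to crude K562 extract at 1 mg/mL protein in PBS pH 7.4 with 1 mM MgCl2. Heating for 3 min spanned 48°C-58°C, after which aliquots were pooled, adjusted to 0.5% NP-40 at 4°C and spun at 21,000xg for 90 min. TMTpro 16plex LC-MS/MS of the supernatant, with channel sums equalised, gave values recorded as log-two fold change in thermal stability against solvent controls, from duplicates.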

[1] = compound: C/C(=N\NC(=O)C1=CC(=CC=C1)S(=O)(=O)N2CCOCC2)/C3=C(C=CC(=C3)Cl)O
In short: as §1

[2] = compound: C1=CC(=CC=C1C2=NC3=C(N2)C=C(C=C3)C(=O)N)OC4=CC=C(C=C4)Cl
In short: as §1

[3] = compound: C1=CC2=C(C=CC(=C2)/C=C\3/C(=O)NC(=NCC4=CC=CS4)S3)N=C1
In short: as §1

[4] = compound: C1=CC2=NC=CN=C2C=C1/C=C/3\C(=O)NC(=O)S3
In short: as §1

[5] = compound: C1=CC=C(C=C1)C2=NC(=C(N2)C3=CC=NC=C3)C4=CC(=C(C=C4)Cl)O
In short: as §1

[6] = compound: C1=CC=C2C(=C1)C3=NNC4=CC=CC(=C43)C2=O
In short: as §1

[7] = compound: C1CCN(C1)C(=O)NC2=CC=CC(=C2)NC3=NC=C(C(=N3)NCCC4=CN=CN4)Br
In short: as §1

[8] = compound: C1CN(CCC1(CC2=CC=C(C=C2)Cl)N)C3=NC=NC4=C3C=CN4
In short: as §1

IRAK-1-4 Inhibitor I = compound: C1COCCN1CCN2C3=CC=CC=C3N=C2NC(=O)C4=CC(=CC=C4)[N+](=O)[O-] [IRAK-1-4 Inhibitor I]
In short: as §1

ibrutinib = compound: C=CC(=O)N1CCC[C@@H](n2nc(-c3ccc(Oc4ccccc4)cc3)c3c(N)ncnc32)C1 [ibrutinib]
In short: as §1

[9] = compound: CC(=O)c1cnc2ccc(-c3cc(Cl)c(O)c(Cl)c3)nc2c1N[C@H]1CC[C@H](CN(C)C)CC1
In short: as §1

ralimetinib = compound: CC(C)(C)Cn1c(N)nc2ccc(-c3[nH]c(C(C)(C)C)nc3-c3ccc(F)cc3)nc21 [ralimetinib]
In short: as §1

[10] = compound: CC(C)(O)CC(=O)NCCn1ccc2ncnc(Nc3ccc(Oc4cccc(C(F)(F)F)c4)c(Cl)c3)c21
In short: as §1

[11] = compound: CC(C)C1=C2N=C(C=C(N2N=C1)NCC3=CC=CC=C3)NCCCCCCN
In short: as §1

[12] = compound: CC1=C(C(CC(=O)N1)C2=CC=C(C=C2)C(F)(F)F)C(=O)NC3=C(C=C4C(=C3)C=NN4)F
In short: as §1

[13] = compound: CC1=C(C2=C(C=C1)C(=O)C3=CC=CC=C3N2CCCN)C
In short: as §1

[14] = compound: CC1=C(C=C(C=C1)NC(=O)C2=CC(=CC=C2)C(C)(C)C#N)NC3=CC4=C(C=C3)N=CN(C4=O)C
In short: as §1

[15] = compound: CC1=C(C=C(C=C1)NC(=O)C2=CC(=CC=C2)N(C)C)NC(=O)C3=CC=C(C=C3)O
In short: as §1

[16] = compound: CC1=CC=C(C=C1)SC2=C3C=C(SC3=CN=C2)C(=O)N
In short: as §1

Measured: log2 fold change

FUBP3 (UniProt Q96I24)
Sequence of UniProt Q96I24 (Q96I24 whole entry, looked up): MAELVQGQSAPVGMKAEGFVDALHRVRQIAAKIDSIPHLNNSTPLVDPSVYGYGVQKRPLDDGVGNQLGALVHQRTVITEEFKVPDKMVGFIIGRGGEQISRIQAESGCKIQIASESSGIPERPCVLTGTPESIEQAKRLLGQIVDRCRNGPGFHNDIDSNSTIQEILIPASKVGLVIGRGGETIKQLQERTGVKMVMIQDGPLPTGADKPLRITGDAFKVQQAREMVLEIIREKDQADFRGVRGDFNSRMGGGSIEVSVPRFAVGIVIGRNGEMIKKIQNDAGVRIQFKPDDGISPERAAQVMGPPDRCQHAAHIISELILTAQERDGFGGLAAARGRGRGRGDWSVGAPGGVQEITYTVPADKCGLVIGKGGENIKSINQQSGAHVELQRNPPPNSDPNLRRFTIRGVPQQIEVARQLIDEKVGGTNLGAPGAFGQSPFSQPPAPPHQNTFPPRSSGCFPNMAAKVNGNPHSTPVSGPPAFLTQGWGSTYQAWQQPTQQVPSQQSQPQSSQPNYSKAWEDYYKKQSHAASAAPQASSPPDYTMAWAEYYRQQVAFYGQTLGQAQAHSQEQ
inactive: erlotinib -0.023 | [1] 0.003 | [2] 0.04 | [3] 0.007 | [4] -0.009 | [5] -0.141 | [6] -0.033 | [7] -0.038 | [8] 0.003 | IRAK-1-4 Inhibitor I 0.023 | ibrutinib 0.024 | [9] 0.002 | ralimetinib 0.021 | [10] -0.051 | [11] 0.014 | [12] -0.018 | [13] 0.072 | [14] -0.149 | [15] -0.003 | [16] -0.018

ERLIN1 (UniProt O75477)
Sequence of UniProt O75477 (O75477 whole entry, looked up): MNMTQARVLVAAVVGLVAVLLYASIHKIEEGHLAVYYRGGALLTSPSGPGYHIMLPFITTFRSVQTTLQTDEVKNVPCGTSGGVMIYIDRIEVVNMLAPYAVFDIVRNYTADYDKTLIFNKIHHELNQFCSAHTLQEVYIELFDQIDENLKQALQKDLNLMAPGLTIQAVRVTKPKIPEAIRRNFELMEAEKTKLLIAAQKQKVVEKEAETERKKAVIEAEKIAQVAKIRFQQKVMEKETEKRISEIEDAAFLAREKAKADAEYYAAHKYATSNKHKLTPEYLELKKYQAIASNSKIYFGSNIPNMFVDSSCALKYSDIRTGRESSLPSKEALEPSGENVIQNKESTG
inactive: erlotinib -0.031 | [1] 0.123 | [2] -0.17 | [3] 0.072 | [4] -0.038 | [5] 0.015 | [6] -0.02 | [7] -0.015 | [8] -0.046 | IRAK-1-4 Inhibitor I -0.071 | ibrutinib 0.005 | [9] 0.034 | ralimetinib -0.011 | [10] 0.038 | [11] -0.007 | [12] 0.044 | [13] 0.005 | [14] -0.052 | [15] -0.008 | [16] 0.012

FAM120B (UniProt Q96EK7)
Sequence of UniProt Q96EK7 (Q96EK7 whole entry, looked up): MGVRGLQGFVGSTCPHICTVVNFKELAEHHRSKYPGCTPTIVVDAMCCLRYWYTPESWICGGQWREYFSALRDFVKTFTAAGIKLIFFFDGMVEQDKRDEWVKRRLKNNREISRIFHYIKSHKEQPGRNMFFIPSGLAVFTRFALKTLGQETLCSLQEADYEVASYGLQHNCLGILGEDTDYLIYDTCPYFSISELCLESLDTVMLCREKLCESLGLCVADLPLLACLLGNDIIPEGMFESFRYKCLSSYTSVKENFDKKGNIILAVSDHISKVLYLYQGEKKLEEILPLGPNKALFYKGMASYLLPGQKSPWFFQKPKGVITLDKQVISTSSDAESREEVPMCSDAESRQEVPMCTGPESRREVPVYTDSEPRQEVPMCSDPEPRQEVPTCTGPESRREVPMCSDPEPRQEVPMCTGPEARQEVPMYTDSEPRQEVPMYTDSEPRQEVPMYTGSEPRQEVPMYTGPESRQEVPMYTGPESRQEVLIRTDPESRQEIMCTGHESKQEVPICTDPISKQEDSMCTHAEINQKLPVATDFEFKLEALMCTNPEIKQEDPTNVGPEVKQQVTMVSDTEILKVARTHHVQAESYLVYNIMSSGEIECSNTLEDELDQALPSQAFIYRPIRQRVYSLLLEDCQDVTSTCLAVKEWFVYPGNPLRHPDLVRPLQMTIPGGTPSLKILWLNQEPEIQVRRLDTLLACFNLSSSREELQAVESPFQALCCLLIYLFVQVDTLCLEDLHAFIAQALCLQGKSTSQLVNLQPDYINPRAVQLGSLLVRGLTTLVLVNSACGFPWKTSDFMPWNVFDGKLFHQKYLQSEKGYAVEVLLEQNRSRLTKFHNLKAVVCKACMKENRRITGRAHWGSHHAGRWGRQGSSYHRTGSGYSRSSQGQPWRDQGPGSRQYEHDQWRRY
inactive: erlotinib 0.056 | [1] -0.032 | [2] 0.036 | [3] 0.035 | [4] 0.02 | [5] -0.004 | [6] 0.044 | [7] -0.013 | [8] 0.007 | IRAK-1-4 Inhibitor I 0.009 | ibrutinib 0.023 | [9] -0.003 | ralimetinib 0.035 | [10] -0.013 | [11] 0.031 | [12] -0.028 | [13] 0.002 | [14] 0.008 | [15] 0.041 | [16] 0.012

ELAVL1 isoform 2 (UniProt Q15717)
Sequence of UniProt Q15717 (Q15717 whole entry, looked up): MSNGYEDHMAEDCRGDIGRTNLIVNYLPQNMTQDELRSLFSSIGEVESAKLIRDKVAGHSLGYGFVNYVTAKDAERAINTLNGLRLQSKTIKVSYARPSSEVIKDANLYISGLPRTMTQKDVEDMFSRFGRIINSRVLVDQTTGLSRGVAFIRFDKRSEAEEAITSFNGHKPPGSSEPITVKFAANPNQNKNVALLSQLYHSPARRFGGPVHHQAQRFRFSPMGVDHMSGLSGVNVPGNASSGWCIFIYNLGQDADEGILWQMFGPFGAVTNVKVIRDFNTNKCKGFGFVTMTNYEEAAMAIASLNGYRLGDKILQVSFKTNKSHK
inactive: erlotinib 0.047 | [1] 0.008 | [2] 0.019 | [3] 0.025 | [4] -0.017 | [5] 0.001 | [6] -0.069 | [7] -0.027 | [8] 0.036 | IRAK-1-4 Inhibitor I -0.051 | ibrutinib 0.042 | [9] -0.034 | ralimetinib -0.016 | [10] 0.039 | [11] -0.009 | [12] -0.02 | [13] -0.026 | [14] -0.042 | [15] 0.028 | [16] 0.007

FARSB (UniProt Q9NSD9)
Sequence of UniProt Q9NSD9 (Q9NSD9 whole entry, looked up): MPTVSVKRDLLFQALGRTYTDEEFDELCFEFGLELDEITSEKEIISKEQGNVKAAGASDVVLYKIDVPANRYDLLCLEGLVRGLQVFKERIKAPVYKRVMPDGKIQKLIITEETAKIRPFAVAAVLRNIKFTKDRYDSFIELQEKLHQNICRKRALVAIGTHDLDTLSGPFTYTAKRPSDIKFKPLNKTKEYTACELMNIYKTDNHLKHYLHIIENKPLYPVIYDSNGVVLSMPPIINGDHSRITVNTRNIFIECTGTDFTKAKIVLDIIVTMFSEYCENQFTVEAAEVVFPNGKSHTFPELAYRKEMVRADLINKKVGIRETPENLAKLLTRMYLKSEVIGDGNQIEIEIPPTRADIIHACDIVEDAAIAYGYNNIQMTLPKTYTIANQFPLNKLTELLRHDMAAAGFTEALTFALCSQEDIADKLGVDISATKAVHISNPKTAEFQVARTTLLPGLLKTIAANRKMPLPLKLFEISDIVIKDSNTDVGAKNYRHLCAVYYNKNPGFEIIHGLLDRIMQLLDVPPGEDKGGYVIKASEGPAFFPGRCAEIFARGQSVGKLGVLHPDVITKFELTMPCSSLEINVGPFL
inactive: erlotinib -0.004 | [1] 0.019 | [2] -0.007 | [3] -0.01 | [4] -0.02 | [5] 0.039 | [6] -0.021 | [7] -0.004 | [8] 0.011 | IRAK-1-4 Inhibitor I -0.027 | ibrutinib 0.021 | [9] -0.013 | ralimetinib -0.006 | [10] 0.016 | [11] 0.004 | [12] -0.023 | [13] 0.007 | [14] 0.033 | [15] 0.008 | [16] 0.03

DSTN (UniProt P60981)
Sequence of UniProt P60981 (P60981 whole entry, looked up): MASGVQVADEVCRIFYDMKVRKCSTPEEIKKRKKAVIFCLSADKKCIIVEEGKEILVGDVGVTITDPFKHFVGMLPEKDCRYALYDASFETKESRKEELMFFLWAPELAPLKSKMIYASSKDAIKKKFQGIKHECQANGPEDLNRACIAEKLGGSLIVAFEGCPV
inactive: erlotinib -0.038 | [1] -0.027 | [2] -0.007 | [3] 0.014 | [4] 0.013 | [5] 0 | [6] 0.005 | [7] -0.021 | [8] -0.012 | IRAK-1-4 Inhibitor I -0.007 | ibrutinib -0.011 | [9] -0.013 | ralimetinib -0.004 | [10] 0.038 | [11] -0.006 | [12] -0.001 | [13] 0.045 | [14] -0.005 | [15] -0.012 | [16] -0.003

FNBP1L (UniProt Q5T0N5)
Sequence of UniProt Q5T0N5 (Q5T0N5 whole entry, looked up): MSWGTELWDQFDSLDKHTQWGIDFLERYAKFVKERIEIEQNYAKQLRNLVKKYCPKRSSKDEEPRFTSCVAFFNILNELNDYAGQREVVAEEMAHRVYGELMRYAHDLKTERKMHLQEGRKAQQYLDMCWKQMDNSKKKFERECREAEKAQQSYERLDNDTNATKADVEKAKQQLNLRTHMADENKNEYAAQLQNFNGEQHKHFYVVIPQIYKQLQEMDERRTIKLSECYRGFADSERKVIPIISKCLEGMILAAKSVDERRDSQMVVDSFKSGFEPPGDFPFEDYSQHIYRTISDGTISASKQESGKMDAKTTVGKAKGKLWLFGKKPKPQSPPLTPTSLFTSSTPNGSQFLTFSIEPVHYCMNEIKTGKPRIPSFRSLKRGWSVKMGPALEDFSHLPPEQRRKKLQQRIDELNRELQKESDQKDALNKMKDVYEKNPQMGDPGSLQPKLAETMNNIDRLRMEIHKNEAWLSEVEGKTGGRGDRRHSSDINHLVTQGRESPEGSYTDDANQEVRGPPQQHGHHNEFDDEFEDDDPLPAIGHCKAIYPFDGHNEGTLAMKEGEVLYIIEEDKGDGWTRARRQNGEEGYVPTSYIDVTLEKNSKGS
inactive: erlotinib 0.015 | [1] -0.018 | [2] 0.013 | [3] 0.031 | [4] 0.044 | [5] 0.066 | [6] 0 | [7] -0.012 | [8] -0.061 | IRAK-1-4 Inhibitor I -0.016 | ibrutinib 0.034 | [9] -0.006 | ralimetinib 0.055 | [10] -0.082 | [11] -0.003 | [12] 0 | [13] 0.066 | [14] -0.007 | [15] 0.035 | [16] 0.034

FAM118B (UniProt Q9BPY3)
Sequence of UniProt Q9BPY3 (Q9BPY3 whole entry, looked up): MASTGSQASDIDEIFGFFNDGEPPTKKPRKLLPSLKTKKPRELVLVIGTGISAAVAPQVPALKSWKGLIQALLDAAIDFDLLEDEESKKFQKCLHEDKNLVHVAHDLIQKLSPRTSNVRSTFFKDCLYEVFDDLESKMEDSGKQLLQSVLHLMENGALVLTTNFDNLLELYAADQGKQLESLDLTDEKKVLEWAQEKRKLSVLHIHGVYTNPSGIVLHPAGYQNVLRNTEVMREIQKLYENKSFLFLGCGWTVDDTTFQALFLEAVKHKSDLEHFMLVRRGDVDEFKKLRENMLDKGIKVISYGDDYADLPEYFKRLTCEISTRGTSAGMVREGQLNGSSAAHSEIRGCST
inactive: erlotinib -0.004 | [1] 0.051 | [2] 0.004 | [3] 0.061 | [4] 0.03 | [5] -0.01 | [6] -0.012 | [7] 0.013 | [8] -0.004 | IRAK-1-4 Inhibitor I -0.03 | ibrutinib 0.066 | [9] -0.016 | ralimetinib 0.015 | [10] -0.019 | [11] 0.023 | [12] -0.01 | [13] 0.012 | [14] -0.012 | [15] 0.03 | [16] 0.008

ETHE1 (UniProt O95571)
Sequence of UniProt O95571 (O95571 whole entry, looked up): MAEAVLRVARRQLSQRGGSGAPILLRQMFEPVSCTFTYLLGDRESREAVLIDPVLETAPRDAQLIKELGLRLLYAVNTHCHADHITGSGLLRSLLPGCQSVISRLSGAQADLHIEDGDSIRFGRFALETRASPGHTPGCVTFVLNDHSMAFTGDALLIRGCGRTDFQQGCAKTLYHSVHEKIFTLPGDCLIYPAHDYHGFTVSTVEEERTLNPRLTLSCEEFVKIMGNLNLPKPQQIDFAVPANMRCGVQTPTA
inactive: erlotinib -0.046 | [1] -0.01 | [2] 0.039 | [3] 0.021 | [4] 0.034 | [5] -0.007 | [6] 0.012 | [7] -0.046 | [8] -0.013 | IRAK-1-4 Inhibitor I -0.044 | ibrutinib -0.029 | [9] -0.01 | ralimetinib 0.03 | [10] -0.021 | [11] -0.092 | [12] 0.087 | [13] 0.022 | [14] 0.011 | [15] 0.046 | [16] -0.042

GBA2 (UniProt Q9HCG7)
inactive: erlotinib -0.088 | [2] 0.063 | [4] 0.035 | [5] -0.055 | [7] 0.007 | [8] 0.041 | IRAK-1-4 Inhibitor I 0.01 | ibrutinib -0.071 | [9] -0.046 | ralimetinib 0.082 | [10] -0.097 | [11] 0.042 | [12] -0.037 | [13] 0.077 | [14] 0.004 | [15] 0.08 | [16] 0.021

EXO5 (UniProt Q9H790)
inactive: erlotinib 0.279 | [2] 0.012 | [4] -0.226 | [5] 0.085 | IRAK-1-4 Inhibitor I -0.028 | ibrutinib 0.111 | ralimetinib 0.018 | [10] -0.126 | [11] -0.025 | [14] 0.217 | [15] -0.067

ETFRF1 (UniProt Q6IPR1)
Sequence of UniProt Q6IPR1 (Q6IPR1 whole entry, looked up): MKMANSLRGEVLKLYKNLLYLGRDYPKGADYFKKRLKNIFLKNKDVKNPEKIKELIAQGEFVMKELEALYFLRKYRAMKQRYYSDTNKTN
inactive: erlotinib -0.032 | [1] -0.008 | [2] -0.048 | [3] 0.083 | [4] -0.064 | [5] -0.038 | [6] -0.063 | IRAK-1-4 Inhibitor I -0.002 | ibrutinib 0.062 | [9] 0.028 | ralimetinib -0.005 | [10] -0.044 | [11] -0.006 | [12] 0.049 | [13] -0.018 | [14] -0.071 | [15] 0.136 | [16] -0.02

FMNL2 isoform 3 (UniProt Q96PY5)
inactive: erlotinib -0.02 | [2] -0.064 | [5] 0.083 | IRAK-1-4 Inhibitor I -0.092 | [9] -0.048 | ralimetinib -0.02 | [10] 0.185 | [11] 0.065 | [12] -0.056 | [13] 0.071 | [14] 0.116 | [15] 0.048 | [16] -0.003

ERG28 (UniProt Q9UKR5)
Sequence of UniProt Q9UKR5 (Q9UKR5 whole entry, looked up): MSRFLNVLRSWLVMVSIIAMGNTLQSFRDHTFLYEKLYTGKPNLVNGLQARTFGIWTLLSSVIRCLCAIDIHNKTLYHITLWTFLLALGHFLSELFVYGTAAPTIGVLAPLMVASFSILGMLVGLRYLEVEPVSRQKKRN
inactive: [4] -0.015 | [7] 0.072 | [8] -0.066 | ibrutinib 0.064 | [9] -0.045 | [13] 0.059 | [16] -0.004

EPN2 (UniProt I3L356)
inactive: [4] -0.143 | ibrutinib 0.105 | [9] -0.021 | [12] 0.102 | [16] 0.097

FAM111A (UniProt Q96PZ2)
inactive: erlotinib -0.025 | [1] -0.04 | [2] -0.01 | [3] 0.002 | [5] -0.088 | [6] -0.088 | [7] 0.046 | [8] 0.022 | IRAK-1-4 Inhibitor I -0.088 | [9] 0.171 | ralimetinib 0.116 | [10] 0.083 | [11] 0.125 | [13] -0.106 | [14] -0.093 | [15] 0.022 | [16] -0.244

GART (UniProt C9JZG2)
inactive: [4] 0.092 | [5] 0.007 | [7] -0.025 | [8] -0.011 | IRAK-1-4 Inhibitor I 0.078 | ibrutinib -0.062 | [9] 0.037 | ralimetinib 0.069 | [10] -0.068 | [12] -0.114 | [14] 0.083 | [15] -0.052 | [16] 0.022

FAT1 (UniProt Q14517)
inactive: erlotinib -0.004 | [2] 0.006 | [5] 0.126 | [7] -0.119 | [8] 0.128 | IRAK-1-4 Inhibitor I -0.053 | [9] -0.109 | ralimetinib -0.034 | [10] -0.016 | [11] -0.05 | [14] 0.188 | [15] 0.024 | [16] -0.105

FOXJ2 (UniProt Q9P0K8)
Sequence of UniProt Q9P0K8 (Q9P0K8 whole entry, looked up): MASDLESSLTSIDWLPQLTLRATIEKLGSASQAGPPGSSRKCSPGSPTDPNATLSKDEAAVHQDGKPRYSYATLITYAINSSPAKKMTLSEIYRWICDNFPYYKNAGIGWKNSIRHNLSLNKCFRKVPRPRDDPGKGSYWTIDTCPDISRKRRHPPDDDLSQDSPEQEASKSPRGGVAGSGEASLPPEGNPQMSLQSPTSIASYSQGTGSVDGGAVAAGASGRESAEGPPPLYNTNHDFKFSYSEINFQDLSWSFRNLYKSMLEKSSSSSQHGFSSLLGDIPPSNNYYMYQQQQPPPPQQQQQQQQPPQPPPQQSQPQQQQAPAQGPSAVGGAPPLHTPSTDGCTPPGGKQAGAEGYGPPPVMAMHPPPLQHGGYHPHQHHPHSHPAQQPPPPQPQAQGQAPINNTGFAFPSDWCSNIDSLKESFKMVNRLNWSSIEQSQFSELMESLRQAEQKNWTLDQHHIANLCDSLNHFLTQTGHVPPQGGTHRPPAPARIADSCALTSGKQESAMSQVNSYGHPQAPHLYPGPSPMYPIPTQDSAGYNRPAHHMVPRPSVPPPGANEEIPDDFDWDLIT
inactive: erlotinib 0.102 | [2] 0.056 | [4] 0.139 | [5] 0.026 | [7] 0.138 | [8] -0.036 | IRAK-1-4 Inhibitor I -0.03 | ibrutinib -0.045 | ralimetinib 0.02 | [10] -0.035 | [11] 0.091 | [12] 0.041 | [13] -0.129 | [15] 0.108

GDE1 (UniProt Q9NZC3)
inactive: erlotinib 0.042 | [2] 0.02 | [4] -0.032 | [5] 0.097 | [7] 0.05 | [8] 0.027 | IRAK-1-4 Inhibitor I -0.01 | ibrutinib -0.047 | [9] -0.017 | ralimetinib 0.067 | [10] 0.026 | [11] 0.025 | [13] -0.038 | [14] -0.036 | [15] -0.122 | [16] -0.014
